# PubChem BioAssay
# Activity calls are given as the source filed them.
# What was measured:
# [1] = binders of probe aFSTL3 on microarray, primary screen, stem cell growth factor project, biochemical, small-molecule microarray, fluorescence 635/667 (AID 1064); settings: higher = more signal;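 further: measures binding of the biotinylated anti-FSTL3 antibody to printed compounds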
# [2] = binders from COS7 lysate, DM2A8 probe, primary screen, torsin A project, cell lysate, small-molecule microarray, fluorescence 635/667 (AID 1065); settings: higher = more signal, COS7 lysate expressing mutant human TOR1A
# [3] = binders of probe aFGF2 on microarray, primary screen, stem cell growth factor project, biochemical, small-molecule microarray, fluorescence 635/667 (AID 1067); settings: higher = more signal;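 further: measures binding of biotinylated aFGF2 protein to printed compounds on slides; z-score merges feature fluorescence and signal-to-noise across triplicate slides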
# [4] = binders of probe aFGF10 on microarray, primary screen, stem cell growth factor project, biochemical, small-molecule microarray, fluorescence 635/667 (AID 1071); settings: higher = more signal;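 further: score merges 667 nm spot intensity and signal to noise from triplicate slides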
# [5] = molecular target: Neurogenic locus notch homolog protein 2 (Homo sapiens) (UniProt Q04721); assay: Notch2 binders on small-molecule microarrays, primary screen, biochemical, small-molecule microarray, 635 nm fluorescence, stem cell growth factors (AID 1073); settings: Notch2 binding, higher = more signal
# [6] = molecular target: Pro-neuregulin-1, membrane-bound isoform (Homo sapiens) (UniProt Q02297); assay: NRG1 binders on small-molecule microarrays, primary screen, psychiatric disease protein project, biochemical, small-molecule microarray, fluorescence 635/667 (AID 1075); settings: NRG1 binding, 635 nm fluorescence, higher = more signal;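 further: score combines 667 nm spot fluorescence with signal to noise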
# Pro-neuregulin-1, membrane-bound isoform (Homo sapiens), sequence (Q02297 whole entry, looked up, the tested form may be a part, canonical isoform): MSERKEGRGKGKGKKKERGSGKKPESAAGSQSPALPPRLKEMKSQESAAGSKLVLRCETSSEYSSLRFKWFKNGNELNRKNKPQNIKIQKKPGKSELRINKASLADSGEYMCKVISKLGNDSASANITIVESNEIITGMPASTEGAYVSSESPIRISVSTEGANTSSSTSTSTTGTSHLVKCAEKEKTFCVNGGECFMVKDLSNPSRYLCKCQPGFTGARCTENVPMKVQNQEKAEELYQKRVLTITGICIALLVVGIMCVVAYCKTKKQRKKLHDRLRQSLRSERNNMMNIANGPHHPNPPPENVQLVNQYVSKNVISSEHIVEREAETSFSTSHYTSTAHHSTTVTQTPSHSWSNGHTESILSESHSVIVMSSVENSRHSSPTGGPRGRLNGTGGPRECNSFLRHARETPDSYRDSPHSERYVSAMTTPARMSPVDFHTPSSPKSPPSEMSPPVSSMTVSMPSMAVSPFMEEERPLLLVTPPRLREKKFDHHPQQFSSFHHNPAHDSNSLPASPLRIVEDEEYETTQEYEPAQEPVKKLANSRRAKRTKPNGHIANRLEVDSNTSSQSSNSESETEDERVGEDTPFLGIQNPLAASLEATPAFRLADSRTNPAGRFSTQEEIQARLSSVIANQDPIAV
# [7] = system: Neuregulin-1 EGF-like domain; assay: binders of neuregulin-1 EGF-like domain, primary screen, biochemical, small-molecule microarray, 635 nm fluorescence (AID 1081); settings: small-molecule microarray binding, higher = more signal;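 further: binding of the protein to compounds printed on small-molecule microarray slides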
# [8] = FRG1 promoter luciferase signal modulators, primary screen, FRG1 inhibition for FSHD, cell-based, C2C12 myotubes, firefly/Renilla luciferase, luminescence (AID 1084); settings: higher = more signal, called active from +8 up or from −8 down
# [9] = binders of probe aFST on microarray, primary screen, stem cell growth factor project, biochemical, small-molecule microarray, fluorescence 635/667 (AID 1086); settings: higher = more signal;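 further: score merges 667 nm fluorescence with signal-to-noise of each printed compound spot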
# [10] = binders of probe aHhip on microarray, primary screen, stem cell growth factor project, biochemical, small-molecule microarray, fluorescence 635/667 (AID 1087); settings: higher = more signal;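 further: score merges spot fluorescence at 667nm with spot signal to noise ratio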
# [11] = system: PRMT1 (protein arginine N-methyltransferase 1); assay: PRMT1 binders on small-molecule microarrays, primary screen, biochemical, small-molecule microarray, 635 nm fluorescence (AID 1088); settings: small-molecule microarray binding, higher = more signal;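 further: binding of Prmt1 protein to compounds spotted on small-molecule microarray slides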
# [12] = yeast growth modulation, basal conditions, primary screen, YJM789 clinical isolate, OD600, 24 h (AID 1089);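 further: growth of clinical yeast isolate S. cerevisiae YJM 789 seeded 1000 cells per well; test concentration not given here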; settings: S. cerevisiae YJM789 growth, higher = more signal, called active from +8 up or from −8 down
# [13] = fission yeast growth modulation, primary screen, strain 972, OD600, 24 h, no modulator (AID 1090);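 further: basal condition with compound alone and no growth modifier present; test concentration not given here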; settings: S. pombe 972 growth, higher = more signal, called active from +8 up or from −8 down
# [14] = S. cerevisiae growth modulation with rapamycin, primary screen, strain BY4716, OD600, 96 h (AID 1091); settings: higher = more signal, called active from +8 up or from −8 down; further: test concentration not given here
# [15] = molecular target: Torsin-1A-interacting protein 2 (Homo sapiens) (UniProt Q8NFQ8); assay: LULL1 binders on small-molecule microarray, primary screen, cell lysate, human LULL1 lysate, 635/667 nm fluorescence (AID 1092); settings: hLULL1 lysate binding, 635 nm fluorescence, higher = more signal;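 further: probe is lysate of COS7 cells overexpressing human LULL1; score merges per-feature 667 nm fluorescence with signal-to-noise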
# Torsin-1A-interacting protein 2 (Homo sapiens), sequence (Q8NFQ8 whole entry, looked up): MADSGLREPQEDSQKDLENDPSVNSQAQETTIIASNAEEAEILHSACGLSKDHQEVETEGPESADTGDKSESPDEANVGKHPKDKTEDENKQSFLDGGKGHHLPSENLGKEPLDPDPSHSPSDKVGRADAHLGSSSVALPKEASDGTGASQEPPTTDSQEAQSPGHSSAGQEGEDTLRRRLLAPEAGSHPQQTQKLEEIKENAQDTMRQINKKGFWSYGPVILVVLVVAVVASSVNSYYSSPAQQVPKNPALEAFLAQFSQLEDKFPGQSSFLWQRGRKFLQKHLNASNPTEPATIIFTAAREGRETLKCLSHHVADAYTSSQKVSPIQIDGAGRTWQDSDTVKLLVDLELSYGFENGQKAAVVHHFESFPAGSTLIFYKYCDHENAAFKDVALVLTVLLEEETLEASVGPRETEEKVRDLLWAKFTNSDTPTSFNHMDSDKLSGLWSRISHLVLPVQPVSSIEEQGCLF
# [16] = E. coli growth modulation, two-sided OD650, primary screen, E. coli filamentation project, strain DRC41, 24 h (AID 1093); settings: OD650, 24 h, higher = more signal, called active from +8 up or from −8 down;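 further: MC1000 strain lacking acrAB efflux and sulA so SOS filamentation is blocked; test concentration not given here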
# [17] = small-molecule microarray binders of probe aLefty2, primary screen, biochemical, biotinylated probe, 635/667 nm fluorescence (AID 1094); settings: higher = more signal;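 further: score merges spot fluorescence near 667 nm with spot signal-to-noise ratio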
# [18] = system: Noggin (protein binding on small-molecule microarray); assay: Noggin binders on small-molecule microarray, primary screen, biochemical, 635/667 nm fluorescence (AID 1095); settings: 635 nm fluorescence, higher = more signal;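 further: score merges 667 nm feature fluorescence with signal to noise over triplicate slides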
# [19] = molecular target: Neurogenic locus notch homolog protein 3 (Homo sapiens) (UniProt Q9UM47); assay: NOTCH3 binders on small-molecule microarray, primary screen, biochemical, 635/667 nm fluorescence (AID 1096); settings: NOTCH3 binding, 635 nm fluorescence, higher = more signal
# Neurogenic locus notch homolog protein 3 (Homo sapiens), sequence (Q9UM47 whole entry, looked up): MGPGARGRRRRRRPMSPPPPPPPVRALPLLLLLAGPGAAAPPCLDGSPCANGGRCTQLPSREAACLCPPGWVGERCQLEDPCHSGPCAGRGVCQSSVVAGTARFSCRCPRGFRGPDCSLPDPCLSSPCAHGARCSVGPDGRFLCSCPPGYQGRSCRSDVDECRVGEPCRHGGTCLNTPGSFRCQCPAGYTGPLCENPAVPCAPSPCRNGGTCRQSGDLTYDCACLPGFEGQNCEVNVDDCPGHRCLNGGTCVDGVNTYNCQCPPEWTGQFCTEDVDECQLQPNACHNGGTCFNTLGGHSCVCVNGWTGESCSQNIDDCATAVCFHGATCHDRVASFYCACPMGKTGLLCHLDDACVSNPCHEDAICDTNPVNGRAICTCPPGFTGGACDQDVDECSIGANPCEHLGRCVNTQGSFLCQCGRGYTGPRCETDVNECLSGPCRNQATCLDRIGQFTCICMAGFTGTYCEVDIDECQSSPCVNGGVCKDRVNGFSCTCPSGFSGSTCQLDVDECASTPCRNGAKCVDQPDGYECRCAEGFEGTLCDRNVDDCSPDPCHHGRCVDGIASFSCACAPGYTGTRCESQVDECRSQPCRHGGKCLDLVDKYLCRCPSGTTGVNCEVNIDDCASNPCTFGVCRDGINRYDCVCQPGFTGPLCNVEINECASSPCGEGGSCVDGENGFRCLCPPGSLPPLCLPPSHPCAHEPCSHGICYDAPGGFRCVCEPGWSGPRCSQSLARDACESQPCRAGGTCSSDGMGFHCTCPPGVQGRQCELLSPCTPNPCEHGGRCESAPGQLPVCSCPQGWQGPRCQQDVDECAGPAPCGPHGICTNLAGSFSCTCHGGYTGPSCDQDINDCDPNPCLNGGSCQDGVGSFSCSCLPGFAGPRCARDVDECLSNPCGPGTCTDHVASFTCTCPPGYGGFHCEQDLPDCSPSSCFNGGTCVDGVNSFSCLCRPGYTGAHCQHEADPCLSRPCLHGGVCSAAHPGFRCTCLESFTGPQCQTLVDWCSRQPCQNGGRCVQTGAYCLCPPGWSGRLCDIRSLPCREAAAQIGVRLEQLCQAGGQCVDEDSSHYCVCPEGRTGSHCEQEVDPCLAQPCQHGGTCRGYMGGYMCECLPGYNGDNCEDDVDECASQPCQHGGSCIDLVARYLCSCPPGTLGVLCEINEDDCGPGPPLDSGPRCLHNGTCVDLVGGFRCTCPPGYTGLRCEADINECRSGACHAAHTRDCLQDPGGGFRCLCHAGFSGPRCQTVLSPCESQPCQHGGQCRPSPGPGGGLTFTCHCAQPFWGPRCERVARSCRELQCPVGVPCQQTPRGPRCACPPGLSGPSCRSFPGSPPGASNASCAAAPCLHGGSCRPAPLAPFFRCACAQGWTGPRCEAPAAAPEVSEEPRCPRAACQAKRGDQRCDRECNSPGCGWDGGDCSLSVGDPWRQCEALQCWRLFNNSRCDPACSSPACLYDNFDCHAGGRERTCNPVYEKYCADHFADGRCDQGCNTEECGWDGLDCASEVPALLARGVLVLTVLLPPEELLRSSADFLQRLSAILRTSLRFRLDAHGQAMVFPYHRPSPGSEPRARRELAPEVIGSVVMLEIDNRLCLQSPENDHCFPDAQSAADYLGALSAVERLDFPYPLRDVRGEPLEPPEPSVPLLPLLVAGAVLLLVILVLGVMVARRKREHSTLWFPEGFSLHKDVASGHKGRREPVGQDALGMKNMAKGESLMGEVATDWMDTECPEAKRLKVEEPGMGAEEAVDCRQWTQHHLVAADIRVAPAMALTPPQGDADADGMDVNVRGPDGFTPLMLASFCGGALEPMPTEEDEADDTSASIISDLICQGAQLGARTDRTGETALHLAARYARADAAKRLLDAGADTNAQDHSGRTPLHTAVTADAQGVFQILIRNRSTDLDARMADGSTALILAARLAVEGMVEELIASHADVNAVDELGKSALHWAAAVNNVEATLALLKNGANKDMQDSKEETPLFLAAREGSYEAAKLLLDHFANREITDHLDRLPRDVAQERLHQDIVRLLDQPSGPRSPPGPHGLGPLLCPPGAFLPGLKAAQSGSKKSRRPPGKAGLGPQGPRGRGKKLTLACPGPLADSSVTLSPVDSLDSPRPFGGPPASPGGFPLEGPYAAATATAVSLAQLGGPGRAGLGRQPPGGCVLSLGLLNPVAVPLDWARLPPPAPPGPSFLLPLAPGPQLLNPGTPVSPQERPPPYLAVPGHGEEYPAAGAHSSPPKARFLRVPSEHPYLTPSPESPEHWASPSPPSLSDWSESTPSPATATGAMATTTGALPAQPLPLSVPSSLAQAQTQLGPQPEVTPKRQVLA
# [20] = small-molecule microarray binders of probe aEGFR, primary screen, biochemical, biotinylated probe, 635/667 nm fluorescence (AID 1097); settings: higher = more signal;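 further: probe is a biotinylated anti-EGFR antibody binding compounds printed on slides; score combines fluorescence near 667 nm and signal to noise of each spot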
SMILES,composite z-score [1],composite z-score [2],composite z-score [3],composite z-score [4],composite z-score [5],composite z-score [6],composite z-score [7],z-score [8],composite z-score [9],composite z-score [10],composite z-score [11],z-score [12],z-score [13],z-score [14],composite z-score [15],z-score [16],composite z-score [17],composite z-score [18],composite z-score [19],composite z-score [20]
COCC(=C=CC[C@H](O)c1cccc(OCCO)c1)C[C@H](O)COCc1ccccc1,0.0102,0.823,-0.0602,0.427,0.276,1.51,1.31,0.574 (inactive),0.256,-0.476,0.949,-0.244 (inactive),-1.43 (inactive),-0.271 (inactive),2.22,-0.142 (inactive),0.084,0.546,0.237,0.0167
COCCOC(=O)N1C(=O)[C@@]2(c3ccccc31)[C@H](c1ccccc1OCCO)N1[C@H](c3ccccc3)[C@H](c3ccccc3)OC(=O)[C@H]1[C@@H]2C(N)=O,-0.299,0.692,-0.0015,0.725,1.23,0.133,1.3,-2.08 (inactive),0.971,-0.0645,1.56,1.83 (inactive),1.54 (inactive),3.59 (inactive),2.89,0.0834 (inactive),0.198,0.463,1.08,0.0258
C=C(/C(=C/C[C@@H](OC(C)=O)c1ccc(OCCO)cc1)c1cc(C(=O)OC)ccc1OC)C(C)C,-0.247,0.239,-0.155,0.29,0.355,1.67,0.945,2.89 (inactive),-0.034,0.0024,0.629,-0.265 (inactive),0.272 (inactive),-1.5 (inactive),1.21,-0.268 (inactive),-0.152,0.902,0.843,-0.176
CO[C@H]1O[C@H](CO)[C@@H](OC(=O)CCc2ccccc2)[C@H](OC(=O)c2cc3ccccc3[nH]2)[C@H]1OC(=O)c1cc2ccccc2[nH]1,-0.262,0.489,-0.0321,0.72,1.15,1.21,1.02,-0.3 (inactive),0.29,0.0596,1.38,-0.583 (inactive),-0.0932 (inactive),20 (active),2.74,1.5 (inactive),-0.0468,0.565,1.07,-0.0662
O=C1C2C=CC(C(O)c3ccc(I)cc3)N(Nc3ccccc3)C2C(=O)N1c1ccccc1 (stereo not given),0.996,0.404,0.106,0.368,1.54,2.13,1.22,-1.92 (inactive),1.27,-0.0988,1.34,-0.165 (inactive),0.912 (inactive),0.879 (inactive),3.31,-0.882 (inactive),0.265,-0.369,0.82,0.0352
CC=CC(O)C1C=CC2C(=O)NC(=O)C2N1Nc1ccccn1 (stereo not given),-0.293,0.205,-0.151,0.204,1.03,0.934,1.24,0.571 (inactive),0.128,-0.0618,1.36,0.43 (inactive),1.99 (inactive),0.544 (inactive),0.871,-0.565 (inactive),0.0261,0.26,0.542,-0.257
COCCOC(=O)N1C(=O)[C@@]2(c3cc(C#CCC(C(=O)OC)C(=O)OC)ccc31)[C@H](C(=O)NC[C@H](O)c1ccccc1)[C@H]1C(=O)O[C@H](c3ccccc3)[C@H](c3ccccc3)N1[C@@H]2c1ccc(O)cc1,-0.0562,0.498,-0.0647,0.954,0.269,1.01,1.28,-0.81 (inactive),1.04,0.213,1.36,1.05 (inactive),1.37 (inactive),0.174 (inactive),2.78,-0.377 (inactive),-0.0845,-1.08,0.687,-0.0828
C=CCNC(=O)[C@@H]1[C@H]2C(=O)O[C@H](c3ccccc3)[C@H](c3ccccc3)N2[C@H](c2ccc(OCCO)cc2)[C@@]12C(=O)N(C(=O)OCCOC)c1ccc(C#CCCO)cc12,-0.209,-0.28,-0.0203,0.508,1.33,1.24,1.19,-0.0789 (inactive),0.273,-0.164,1.55,-0.0915 (inactive),0.269 (inactive),4.08 (inactive),1.85,2.17 (inactive),-0.0861,0.916,1.1,-0.0088
NCCCCCNC(=O)[C@@H]1C[C@@H]2C(=O)N3CCC[C@H]3C(=O)N2[C@@H]1c1ccc(O)cc1,1.19,0.0642,0.0232,0.42,0.714,0.976,1.1,0.0207 (inactive),1,0.0053,0.61,0.758 (inactive),-0.986 (inactive),1.3 (inactive),1.97,1.05 (inactive),0.512,0.408,0.391,0.171
CCCNC(=O)[C@@]1(C)c2ccccc2C(=O)N(Cc2ccccc2)[C@H]1c1ccc(CO)cc1,1.93,-0.685,0.12,1.32,-1.28,1.97,0.974,-1.98 (inactive),0.476,0.106,1.54,-0.864 (inactive),-1.08 (inactive),-0.871 (inactive),2.76,1.32 (inactive),0.0844,-1.1,-0.127,-0.094
CN(C)C(=O)[C@]1(CCS(=O)(=O)c2ccccc2)N=C(c2ccc(OCCCO)cc2)O[C@@H]1c1ccccc1,0.227,0.398,0.0759,0.88,1.58,1.76,1.35,-1.74 (inactive),0.968,-0.236,1.42,-0.897 (inactive),-0.804 (inactive),4.54 (inactive),3.57,0.29 (inactive),0.0943,0.577,1.01,0.127
COc1ccc(C#Cc2ccc3c(c2)[C@]2(C(=O)N3)[C@H](c3ccc(OCCO)cc3)N3[C@H](c4ccccc4)[C@H](c4ccccc4)OC(=O)[C@H]3[C@@H]2C(=O)N2CCc3cc(OC)c(OC)cc3C2)cc1,-0.253,0.447,-0.0746,0.862,1.2,1.78,1.16,1.14 (inactive),0.0959,-0.623,1.55,2.27 (inactive),1.94 (inactive),4.57 (inactive),2.81,0.0933 (inactive),-0.209,0.784,1.12,0.481
COCC1C2CC[C@H]3C(OCc4ccc(OC)cc4)OC[C@]4(C)[C@H]3C2=C(CN4C(=O)OC(C)(C)C)[C@H](C)C1COC (stereo not given in full),-0.163,0.0867,0.142,1.09,1.72,1.73,1.18,-0.31 (inactive),0.993,-0.164,1.57,-1.23 (inactive),-1.18 (inactive),-0.444 (inactive),3.78,-1.22 (inactive),0.0359,0.372,1.05,-0.0656
COCCOC(=O)N1C(=O)[C@@]2(c3cc(C#CCNC(N)=O)ccc31)[C@H](c1ccc(OCCO)cc1)N1[C@H](c3ccccc3)[C@H](c3ccccc3)OC(=O)[C@H]1[C@@H]2C(=O)NC[C@H](O)c1ccccc1,-0.0349,0.907,-0.0881,0.417,1.25,0.46,0.77,0.499 (inactive),0.506,-0.215,1.57,2.3 (inactive),3.07 (inactive),4.91 (inactive),2.44,0.925 (inactive),0.19,1.1,1.06,0.0671
COC(=O)[C@@]1(Cc2ccc(F)cc2)[C@H]2c3cc(C(=O)N(C)C)n(Cc4c(CO)[nH]cc(C)c4=O)c3C[C@H]2CN1C(=O)c1ccccc1,0.535,-0.199,0.142,1.16,1.42,2.1,1.15,1.09 (inactive),0.255,-0.0237,-0.51,0.342 (inactive),-0.392 (inactive),0.796 (inactive),1.63,-0.893 (inactive),0.378,-0.115,-0.032,0.297
C=C[C@@H](OC)[C@H](OC(=O)Nc1ccc(SC)cc1)c1ccc(OCCO)cc1,0.0275,0.363,0.0166,0.485,0.794,1.43,1.33,6.53 (inactive),0.574,0.675,1.13,0.456 (inactive),-0.675 (inactive),0.0094 (inactive),2.11,0.0144 (inactive),-0.057,0.822,0.82,-0.039
COCCOC(=O)N1C(=O)[C@@]2(c3cc(C#Cc4ccc(OC)cc4)ccc31)[C@H](C(=O)NC[C@H](O)c1ccccc1)[C@H]1C(=O)O[C@H](c3ccccc3)[C@H](c3ccccc3)N1[C@@H]2c1ccc(OCCO)cc1,-0.157,0.946,-0.12,0.912,1.12,1.46,1.28,0.643 (inactive),0.41,-0.0994,1.54,1.62 (inactive),1.74 (inactive),7.18 (inactive),2.87,1.38 (inactive),-0.0412,1.32,1.04,-0.0532
CN(C)C(=O)[C@@]1(CCC(=O)OC(C)(C)C)N=C(c2ccc(OCCCO)cc2)O[C@H]1c1ccccc1CN=[N+]=[N-],-0.0162,1.01,0.0408,0.39,1.06,1.92,1.28,-0.119 (inactive),0.717,0.0373,1.51,-0.142 (inactive),0.245 (inactive),-1.11 (inactive),3.83,0.488 (inactive),0.047,0.968,0.599,-0.0238
